As a reminder, the inhibition is the drop in the measured response relative to a control, in per cent.

Inhibition data for twelve molecules are collected here from ChEMBL document CHEMBL3433997, “St. Jude Leishmania screening dataset” (2016).

Holding throughout (type): functional
In experiment [1] the target is Solute carrier family 2, facilitated glucose transporter member 1 (Homo sapiens) (UniProt P11166). The experiment in a line: ST_JUDE_LEISH: Cytotoxicity at 2uM final concentration against transgenic Leishmania Mexicana promastigotes LmGLUT1 that are glucose transport deficient and complemented with the human glucose transporter GLUT1. Activity is measured by DNA content using SYBR green in vitro.

Experiment [2] concerns the target Hexose transporter 1 (Plasmodium falciparum) (UniProt O97467). The experiment in a line: ST_JUDE_LEISH: Cytotoxicity at 2uM final concentration against transgenic Leishmania Mexicana promastigotes LmPfHT that are glucose transport deficient and complemented with the Plasmodium falciparum hexose transporter. Activity is measured by DNA content using SYBR green in vitro.

Experiment [3] addresses Glucose transporter (Leishmania mexicana) (UniProt O61059). The experiment in a line: ST_JUDE_LEISH: Cytotoxicity at 2uM final concentration against transgenic Leishmania Mexicana promastigotes LmGT2 that are glucose transport deficient and complemented with the L. Mexicana glucose transporter 2. Activity is measured by DNA content using SYBR green in vitro.

The structures appear in SMILES notation.

Solute carrier family 2, facilitated glucose transporter member 1 (Homo sapiens), sequence (P11166 whole entry): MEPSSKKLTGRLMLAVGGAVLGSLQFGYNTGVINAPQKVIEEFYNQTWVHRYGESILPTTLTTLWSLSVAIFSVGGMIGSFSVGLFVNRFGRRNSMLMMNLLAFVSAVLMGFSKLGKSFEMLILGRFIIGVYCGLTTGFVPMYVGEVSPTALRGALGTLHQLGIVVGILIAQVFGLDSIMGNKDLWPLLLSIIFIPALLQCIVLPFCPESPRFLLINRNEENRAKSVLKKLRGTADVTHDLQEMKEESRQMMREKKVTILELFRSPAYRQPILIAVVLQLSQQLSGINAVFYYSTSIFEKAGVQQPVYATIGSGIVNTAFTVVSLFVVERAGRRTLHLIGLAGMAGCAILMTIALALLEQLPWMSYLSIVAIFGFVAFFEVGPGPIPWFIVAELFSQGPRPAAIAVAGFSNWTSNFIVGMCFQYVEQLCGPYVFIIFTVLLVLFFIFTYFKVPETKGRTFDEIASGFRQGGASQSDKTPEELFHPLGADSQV

Turning to `CC1CCc2sc(-c3nnc(SC(C)C(=O)NC4CC4)o3)cc2C1` (stereo unspecified), the inhibition was -0.92% in experiment [1], 1.65% in experiment [2] and 1.25% in experiment [3].

Take `COc1cc(NC(=O)c2ccc3oc4ccccc4c3c2)ccc1OCCN1CCCCC1`: the values for the inhibition in experiment [1], in experiment [2] and in experiment [3] were -0.45%, 1.28% and 0.62%, respectively.

Regarding `Cc1noc(-c2ccccc2)c1NC(=O)N1CCN(CCCCCCNC(=O)/C=C/c2ccc(Cl)c(Cl)c2)CC1`, the inhibition in experiment [1] was -2.35%; in experiment [2], 0.35%; in experiment [3], -1.3%.

`Cc1nc(O)c2c(ccc3ccc(CNc4ccc(C(=O)N[C@@H](CCC(=O)O)C(=O)O)c(F)c4)cc32)n1`: the inhibition in experiment [1] is -0.83%; in experiment [2], 0.87%; in experiment [3], -0.16%.

`CC1(C)CCCN(Cc2c(O)ccc3c(O)c(-c4nc5ccccc5s4)c(=N)oc23)C1`: the inhibition was 4.5% in experiment [1], 1.38% in experiment [2] and -2.9% in experiment [3].

Take `CCN1CCN(C(=O)NC(C(=O)N2CCCC(COc3ccc(Cc4ccccc4)cc3)C2)c2cccs2)C(=O)C1=O` (stereo unspecified): the inhibition was determined as 3.59% in experiment [1], 3.3% in experiment [2] and 4.28% in experiment [3].

`CCOc1cc(Cc2cnc(N)nc2N)cc(OCC)c1O`: the inhibition is 1.1% in experiment [1], 1.86% in experiment [2] and -1.21% in experiment [3].

`CCCC(=O)c1cnc2c(OCCCc3c[nH]cn3)cccc2c1Nc1c(C)cccc1C`: the inhibition in experiment [1] is 2.21%; in experiment [2], 1.13%; in experiment [3] it was -1.19%.

`COc1cc(Cc2cnc(N)nc2N)ccc1OCc1cccc(Oc2ccccc2)c1`: the inhibition in experiment [1] was 2.15%; in experiment [2], 1.48%; in experiment [3] it was 0.19%.

For `O=C(NCC1CCN(Cc2ccc3c(c2)OCCO3)C1)c1cc(-c2ccccc2F)cs1` (stereo unspecified), the values for the inhibition in experiment [1], in experiment [2] and in experiment [3] were 4.88%, 4.71% and 7.55%, respectively.

`CN(C)CCOc1ccc2c(=O)cc(CCc3cccc(F)c3F)n(CC(=O)N(C)Cc3ccc(-c4ccc(C(F)(F)F)cc4)cc3)c2c1`: the inhibition is -1.05% in experiment [1], -0.55% in experiment [2] and 0.06% in experiment [3].

Take `CC1(C)NC(N)=NC(=N)N1OCCCOc1ccc([N+](=O)[O-])cc1`: the inhibition in experiment [1] is 0.81%; in experiment [2] it was 0.61%; in experiment [3], 0.11%.
